Compound activity: PubChem BioAssay, National Center for Advancing Translational Sciences (NCATS)
An excerpt weighted towards active compounds, which were near 7.3% of everything screened.
Rab9 promoter act – Rab9 promoter activation. Huh7 Rab9 promoter-luciferase reporter, luminescence, 24 h. Potency, µM (doses to about 9.22 µM), for inactives: at the highest dose activation, negative = inhibition, usual class: activators. 2.8% of 320,000 active; further: % of control where 0% means no effect; nearly all actives have a fitted effect of over 60% in size
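Cells were plated at 1500 per well in reduced-serum medium with 10% FBS and left 2 h. Compound in DMSO was then added for 24 h at 37 °C. Reporter signal was read by luminescence after 10 min with luciferase detection reagent.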
NPC1 promoter act – NPC1 promoter activation; Huh7 NPC1 promoter luciferase reporter, 24 h; Potency, µM (highest dose often 9.22 µM), inactives show at the highest dose activation, most hits filed as activators; AID 485313; 2.4% of 320,000 active; further: % of control where 0% means no effect; nearly all actives have a fitted effect of over 60% in size
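Huh7 reporter cells (NPC1 promoter driving luciferase) are dosed with compound for 24 h at 37 °C, 5% CO2; luciferase detection reagent is then added and luminescence measured after 10 min at ambient temperature.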
FLuc counter – counter-screen for miR-21 project: firefly luciferase inhibitors or activators | purified FLuc, Km substrates, luminescence inhibition | AID 588342 | Potency, µM (series often up to 57.5 µM), without a hit: top-dose activity change, negative = inhibition, usual class: inhibitors | P08659 | 6.9% of 360,000 active;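 further: plate controls were vehicle for no effect and reference inhibitor for full effect; nearly all actives have a fitted effect of over 55% in size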
Target sequence (P08659 whole entry, looked up): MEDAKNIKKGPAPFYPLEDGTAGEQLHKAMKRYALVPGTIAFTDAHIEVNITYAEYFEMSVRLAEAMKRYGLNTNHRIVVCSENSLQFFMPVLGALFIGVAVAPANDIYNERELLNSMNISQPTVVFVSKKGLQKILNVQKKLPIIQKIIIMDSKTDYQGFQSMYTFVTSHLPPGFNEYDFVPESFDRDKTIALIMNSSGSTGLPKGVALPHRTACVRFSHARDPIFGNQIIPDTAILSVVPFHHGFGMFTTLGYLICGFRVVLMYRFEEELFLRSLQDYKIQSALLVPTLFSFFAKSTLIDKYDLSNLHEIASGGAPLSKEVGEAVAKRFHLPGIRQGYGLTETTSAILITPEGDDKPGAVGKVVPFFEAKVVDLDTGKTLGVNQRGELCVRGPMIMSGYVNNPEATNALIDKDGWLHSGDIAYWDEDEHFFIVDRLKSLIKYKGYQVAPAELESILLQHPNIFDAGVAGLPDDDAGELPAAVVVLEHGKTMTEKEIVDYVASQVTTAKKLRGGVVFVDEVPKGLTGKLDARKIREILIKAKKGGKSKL
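Purified P. pyralis luciferase, 10 nM final, with Km-level 10 uM D-luciferin and 10 uM ATP in 50 mM Tris acetate pH 7.5, 10 mM Mg acetate, 0.01% Tween-20, 0.05% BSA; 6-point qHTS titration about 60 µM downward; luminescence read.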
SMN2 splice enh – SMN2 splice variant enhancement | HEK293 SMN2-luciferase splicing reporter, luminescence, 30-36 h | Potency, µM (series often up to 46.1 µM), for inactives: top-dose activity change, positive = activation, usual class: activators | 2.8% of 210,000 active; further: % of control where 0% means no effect; nearly all actives have a fitted effect of over 55% in size
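HEK293 cells carry an SMN2 […]–luciferase reporter in which exon 7 inclusion puts luciferase in frame. Cells were plated 10-12 h before compound addition, then incubated 30-36 h at 37C. ONE-Glo luminescence was read; sodium butyrate at 4.5 mM final served as control.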
ELG1 genotoxic – induces genotoxicity in HEK293T cells with luciferase-tagged ELG1; HEK293T ELG1-luciferase reporter, luminescence, 16 h; Potency, µM (doses to about 46 µM), for inactives: top-dose activity change, positive = activation, hits mostly activators; 1.3% of 330,000 active; further: % of control where 0% means no effect; nearly all actives have a fitted effect of over 60% in size
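HEK293T cells expressing luciferase-tagged ELG1 were treated with compound or DMSO for 16 hr at 37°C. Luciferase activity was then read after 30 min with ONE-Glo at room temperature; rising signal flags genetic stress.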
uPA surface inh – blocks generation of uPA at the cell surface | cell surface uPA generation assay, qHTS | Potency, µM (series often up to 38.3 µM), without a hit: at the top dose activity change, negative = inhibition, hits mostly inhibitors | 0.31% of 330,000 active; active means well fitted inhibition curve with a large enough effect; inconclusive means small, poorly fitted or top-dose-only effect; inactive means no such curve, though single readings can be large or run the other way; tested in mouse RAW 264.7 cells; further: on the % scale 0 is the no-effect control and ±100 the full control effect; nearly all actives have a fitted effect of over 55% in size
Active calls of the source: *; ? = inconclusive; / = no result given. Unless noted, the call rests on the fitted dose curve; in most records, active means well fitted curve in the direction sought with a large enough effect; inconclusive means small, poorly fitted or top-dose-only effect, or another doubt; inactive means no such curve, though single readings can be large; an effect the other way counts as inactive or inconclusive. Potency means the concentration at half of the fitted maximal effect.

SMILES	Rab9 promoter act	NPC1 promoter act	FLuc counter	SMN2 splice enh	ELG1 genotoxic	uPA surface inh
C/C(=N\Nc1nc(N2CCOCC2)nc(N2CCOCC2)n1)c1cccc([N+](=O)[O-])c1	-2.7%	-3.0%	-7.2%	6.5%	-7.4%	2.6%
CCc1c(C)nc2nc(-c3ccccc3)nn2c1NCc1ccc(C)cc1	/	/	?	4.3%	/	/
COc1ccc(C2=NNC(c3cc(Cl)cc4c3OCOC4)C2)c(O)c1 (centres undefined)	-0.2%	-0.4%	13.5µM*	-66.9%	-4.5%	/
Cc1cccc(OCc2nnc(SCC(=O)Nc3ccc(C)cc3C)o2)c1	/	/	-14.0%	-5.8%	/	/
O=C(Nc1ccc2c(c1)OCCO2)c1oc2ccccc2c1NC(=O)C1CC1	17.4%	1.1%	?	?	-5.8%	-1.0%
Cc1ccc(C)c(S(=O)(=O)N2CCCC2CNC(=O)C(=O)NCc2ccccn2)c1 (centres undefined)	-2.3%	0.8%	-6.2%	/	0.9%	-2.3%
Cc1ccc(S(=O)(=O)N(CC2CO2)c2cc(Cl)ccc2Cl)cc1 (centres undefined)	-0.8%	0.5%	12.2%	/	-3.2%	-2.6%
C/C(=N\NC(=O)c1cccs1)c1ccncc1	2.3%	16.2%	/	/	5.6%	3.6%
Cc1ccc(Cl)cc1NC(=O)c1cc(-c2ccc3c(c2)OCCO3)on1	/	/	1.35µM*	/	/	/
Cc1ccc(CSc2nc3cccnc3n2Cc2ccc(C(=O)NCCc3ccccc3)cc2)cc1	/	/	0.477µM*	/	/	/
COC(=O)Cn1c(=NC(=O)c2cc(OC)cc(OC)c2)sc2cc(OC)ccc21	2.2%	-3.2%	11.0%	1.7%	-4.8%	-4.8%
COc1cccc(NC(=O)COC(=O)c2ccco2)c1	2.1%	1.2%	?	-6.8%	0.3%	2.2%
Cc1ccc2c(c1)sc(=NC(=O)c1cccs1)n2C	3.55µM*	3.55µM*	0.151µM*	16.0%	0.517µM*	?
O=C(Oc1ccc2ccc(O)cc2c1)C1CCCCC1	-4.0%	0.6%	16.9µM*	1.4%	-4.5%	3.4%
Cc1ccnc(-n2c(C)cc(/C=N/NC(=O)COc3cccc4cccnc34)c2C)c1	-2.9%	0.9%	13.5µM*	/	-1.9%	1.5%
O=[N+]([O-])c1ccc(Nc2ccccc2F)nc1	-19.7%	-4.9%	3.1%	/	-0.3%	?
COc1ccc2ccccc2c1C(=O)/C=C\c1ccoc1	2.6%	-6.4%	26.9µM*	-8.4%	0.1%	-6.8%
COc1ccccc1OCc1nnc(SCC(=O)Nc2ccc(N3CCOCC3)cc2)n1C	15.9%	4.4%	12µM*	/	0.7%	-3.8%
Clc1cccc(CSc2nc3ccncc3[nH]2)c1	?	22.4%	?	26.5%	?	4.47µM*
CC(C)c1cc(-c2nc(-c3ccccc3)no2)n[nH]1	/	/	1.69µM*	/	/	/
CCOc1ccc(NC(=O)c2sc(-n3nc(C)c(CCC(C)C)c3C)nc2C)cc1	/	/	4.2%	/	/	/
CC(=O)c1cccc(OCc2cc(C(=O)N3CCSCC3)no2)c1	3.16µM*	?	10.7µM*	/	9.2µM*	-4.3%
Cc1sc(N)nc1-c1ccc2c(c1)OCCO2	8.1%	23.4%	?	/	2.0%	1.9%
COc1ccccc1NC(=O)CSc1nnc(-c2ccccc2)o1	?	?	-3.9%	14.1µM*	18.4µM*	?
Cc1cc(F)ccc1NC(=O)CCc1c(C)nn(-c2ccc(N3CCCCC3)nn2)c1C	0.3%	-3.1%	?	/	-4.6%	3.8%
CCOC(=O)c1[nH]c2c(c1Cc1ccccc1OC)C(=O)CC(c1ccc(OC)cc1)C2 (centres undefined)	/	/	-0.7%	-9.4%	/	/
COc1cccc(/C=N/Nc2ccc([N+](=O)[O-])cn2)c1O	-25.2%	-23.4%	0.757µM*	/	2.59µM*	-14.1%
CCOC(=O)C1(CCc2ccccc2)CCN(C(=O)Cc2nonc2C)CC1	?	-0.6%	19µM*	2.6%	11.9%	/
CN1C(=O)C(Cc2c[nH]c3ccccc23)NC1=S (centres undefined)	/	/	/	12.6µM*	/	/
CCOC(=O)c1ccc(N/C=C/C(=O)c2ccc(OC)c(OC)c2)cc1	-5.3%	-4.8%	0.2%	-6.8%	1.6%	/
